Results published in PubChem BioAssay (Tox21).
Records with an inconclusive call do not appear. Active and inactive are the calls of the source. The call rests on the fitted dose curve; in most records, active means well fitted cell-killing curve with a large enough effect in the repeat runs; inconclusive means weak or mixed curves; inactive means no such curve, though single readings can be large or run the other way.
On the % scale 0 is the no-effect control and ±100 the full control effect.

Test: qHTS assay to identify small molecule antagonists of the peroxisome proliferator-activated receptor delta (PPARd) signaling pathway - cell viability counter screen (AID 743213); further: nearly all actives have a fitted effect of over 50% in size
Settings: PPARd-bla HEK293H viability, CellTiter-Glo luminescence, 17 h; series mostly up to 62 µM
Excerpt: U.S. Tox21 Program National Center for Advancing Translational Sciences [NCATS] NIH Chemical Genomics Center [NCGC] U.S. Environmental Protection Agency [EPA] National Institutes of Environmental Health Sciences [NIEHS] National Toxicology Program [NTP] U.S. Food and Drug Administration [FDA] Tox21 Assay Overview: The peroxisome proliferator-activated receptors (PPARs) are lipid-activated transcription factors of the nuclear receptor superfamily with three distinct subtypes namely PPAR alpha, PPAR delta (PPARd) and PPAR gamma. All these subtypes heterodimerizes with Retinoid X receptor (RXR) and have different physiological functions. […] To identify the compounds that inhibit PPAR-delta signaling, GeneBLAzer PPAR delta UAS-bla HEK293H cell line (Invitrogen, Carlsbad, CA, USA) containing a beta-lactamase reporter gene under the control of an Upstream Activator Sequence (UAS) was used to screen the Tox21 compound library. The cytotoxicity of the Tox21 compound library against the PPARd-bla cell line was tested in parallel by measuring the cell viability using CellTiter-Glo assay (Promega, Madison, WI) in the same wells.
Tox21 Assay Protocol Summary: PPARd-bla cells were dispensed at 3000 cells/5uL/well in 1536-well black wall/clear bottom plates using a Multidrop Combi (Thermo Fisher Scientific, Waltham, MA) dispenser. After the assay plates were incubated at 37 C and 5% CO2 for 5 h, 23 nL of compounds dissolved in DMSO, positive controls or DMSO only was transferred to the assay plate by a Pintool station (Kalypsys, San Diego, CA), followed by addition of 1ul L165041 (300 nM, final concentration in the wells). The assay plates were incubated at 37 C for 17 h, and then 1 uL of LiveBLAzerTM B/G FRET substrate was added using a Bioraptr Flying Reagent Dispenser (FRD) workstation (Beckman Coulter, Indianapolis, IN, USA). The assay plates were incubated at room temperature for 2 h and fluorescence intensity was measured by an Envision plate reader (PerkinElmer, Shelton, CT). For cell viability readout that measures cytotoxicity, 3 ul/well of CellTiter-Glo reagent was added into the assay plates using a Bioraptr FRD. After 30 min incubation at room temperature, the luminescence intensity in the plates was measured using a ViewLux plate reader (PerkinElmer).
With `CCC(CO)CO` the outcome was “inactive”.
With `CCCCCCCCCCCCCC(=O)OC` the outcome was “inactive”.
In the case of `COc1cc(C=O)ccc1OC(=O)C(C)C`, the outcome is reported as “inactive”.
In the case of `Cc1cccc(Nc2ccncc2S(=O)(=O)NC(=O)NC(C)C)c1`, the outcome is reported as “inactive”.
For `CCC1COC(=O)O1` (stereo not given), the outcome was “inactive”.
With `c1ccc(CNc2ncnc3nc[nH]c23)cc1` the outcome was “inactive”.
For `O=C1c2ccccc2-c2ccccc21`, the outcome was “inactive”.
In the case of `CCC(C)(CCC(C)C)C(=O)[O-].CCC(C)(CCC(C)C)C(=O)[O-].[Zn+2]` (stereo not given), the outcome is reported as “inactive”.
For `O=[Si]=O`, the outcome was “inactive”.
With `CCS(=O)(=O)CCn1c([N+](=O)[O-])cnc1C` the outcome was “inactive”.
With `C[Si]1(C)N[Si](C)(C)N[Si](C)(C)N1` the outcome was “inactive”.
In the case of `C[C@@H]1C[C@H]2[C@@H]3C[C@H](F)C4=CC(=O)C=C[C@]4(C)[C@@]3(F)[C@@H](O)C[C@]2(C)[C@@]1(O)C(=O)CO`, the outcome is reported as “inactive”.
In the case of `CCCCCCCC/C=C\CCCCCCCC(=O)OC[C@@H](O)[C@H]1OC[C@H](O)[C@H]1O`, the outcome is reported as “inactive”.
In the case of `C1=CCC(c2ccccc2)CC1` (stereo not given), the outcome is reported as “inactive”.
For `CC1CCC(C(C)(C)S)C(=O)C1` (stereo not given), the outcome was “inactive”.
In the case of `CCCCCCCCCCCCCCCCCCN(C)C`, the outcome is reported as “inactive”.
With `Nc1ccc(C(=O)OCC(O)CO)cc1` (stereo not given) the outcome was “inactive”.
With `C=C[Si](C)(C)O[Si](C)(C)C=C` the outcome was “inactive”.
For `NS(=O)(=O)c1ccccc1OC(F)(F)F`, the outcome was “inactive”.
With `CCCCOC(=O)[C@@H](C)Oc1ccc(Oc2ccc(C(F)(F)F)cn2)cc1` the outcome was “inactive”.
For `Cc1cccc(NC(=S)N(C)C)c1`, the outcome was “inactive”.
In the case of `CC(C)SCc1ccco1`, the outcome is reported as “inactive”.
In the case of `CN(C)CCOCCN(C)CCO`, the outcome is reported as “inactive”.
In the case of `CCC(C)N` (stereo not given), the outcome is reported as “inactive”.
In the case of `CCCCOC(=O)C(=O)OCCCC`, the outcome is reported as “inactive”.
With `O=c1[nH]c(=O)c2[nH]c(=O)[nH]c2[nH]1` the viability change, negative = cytotoxic was -1.61% [at 13.7 µM] (inactive).
In the case of `COc1ccc(/C=N/NC(=O)c2ccncc2)cc1OC`, the outcome is reported as “inactive”.
With `NS(=O)(=O)c1cc2c(cc1Cl)NC(CC1CCCC1)NS2(=O)=O` (stereo not given) the outcome was “inactive”.
With `CN=C(NC#N)NCCSCc1csc(N=C(N)N)n1` the outcome was “inactive”.
With `c1ccccc1` the outcome was “inactive”.
For `Cn1c(=O)c2c(ncn2CC2OCCO2)n(C)c1=O`, the outcome was “inactive”.
In the case of `CC(C)COC(=O)/C=C/c1ccccc1`, the outcome is reported as “inactive”.
In the case of `CCCOC(=O)CCCCC(=O)OCCC`, the outcome is reported as “inactive”.
With `CCCCC(CC)COC(=O)c1ccccc1` (stereo not given) the outcome was “inactive”.
With `COCC(=O)Nc1c(I)c(C(=O)NCC(O)CO)c(I)c(C(=O)N(C)CC(O)CO)c1I` (stereo not given) the outcome was “inactive”.
For `O=C(O)c1ccccc1C(=O)OCc1ccccc1`, the outcome was “inactive”.
With `CCCCCC1Nc2cc(C(F)(F)F)c(S(N)(=O)=O)cc2S(=O)(=O)N1` (stereo not given) the outcome was “inactive”.
With `O=CN1CCOCC1` the outcome was “inactive”.
For `C=CC(C)(O)CC/C=C(\C)CC` (stereo not given), the outcome was “inactive”.
For `CCCCCCCCOC(C)=O`, the outcome was “inactive”.
